Laboratory results as given in PubChem BioAssay (NCI).
“And” between values parts separate entries of the source, which are not always exact repeats. Equal entries are not always repeated. About 83,000 compounds went through this panel and 20% of them were active in at least one assay; those are over-represented in the sample as a whole.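 96-well plates, one dose, 48 hours. Percent growth reported; active if below 10.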 The source made the active and inactive calls.

How the values were obtained:
Assay in all cases: NCI-60 one-dose screen, 48 h (100 = growth as untreated, 0 = no growth, -100 = all killed)
Details in all cases: 10 µM unless noted
SR leukemia = test system: SR leukemia
RPMI-8226 leukemia = test system: RPMI-8226 leukemia
OVCAR-8 ovarian = test system: OVCAR-8 ovarian
OVCAR-5 ovarian = test system: OVCAR-5 ovarian
OVCAR-4 ovarian = test system: OVCAR-4 ovarian
SK-OV-3 ovarian = test system: SK-OV-3 ovarian
IGROV1 ovarian = test system: IGROV1 ovarian
OVCAR-3 ovarian = test system: OVCAR-3 ovarian
HS 578T breast = test system: HS 578T breast
NCI/ADR-RES ovarian = test system: NCI/ADR-RES ovarian
T-47D breast = test system: T-47D breast
BT-549 breast = test system: BT-549 breast
MDA-MB-435 melanoma = test system: MDA-MB-435 melanoma
SW-620 colon = test system: SW-620 colon
MCF7 breast = test system: MCF7 breast
HCT-116 colon = test system: HCT-116 colon
KM12 colon = test system: KM12 colon
HCC-2998 colon = test system: HCC-2998 colon

Row | Compound | growth (SR leukemia) | growth (RPMI-8226 leukemia) | growth (OVCAR-8 ovarian) | growth (OVCAR-5 ovarian) | growth (OVCAR-4 ovarian) | growth (SK-OV-3 ovarian) | growth (IGROV1 ovarian) | growth (OVCAR-3 ovarian) | growth (HS 578T breast) | growth (NCI/ADR-RES ovarian) | growth (T-47D breast) | growth (BT-549 breast) | growth (MDA-MB-435 melanoma) | growth (SW-620 colon) | growth (MCF7 breast) | growth (HCT-116 colon) | growth (KM12 colon) | growth (HCC-2998 colon)
1 | CCN(CC)CCCC(C)Nc1cnc(C(=O)Nc2cc(F)cc3cccnc23)cn1 (centres undefined) | 2.84% (active) and 21.7% (inactive) | 75.1% (inactive) and 2.28% (active) | 60.5% (inactive) and -43.9% (active) | 77.1% (inactive) and -24.2% (active) | 12.2% (inactive) and -83.5% (active) | 98.3% (inactive) and 25.8% (inactive) | 41.7% (inactive) and -21.9% (active) | 5.41% (active) and -79.1% (active) | 69.3% (inactive) and 13.7% (inactive) | 66.8% (inactive) and 11.6% (inactive) | 14.3% (inactive) and -49.5% (active) | 77.4% (inactive) and -40.1% (active) | 25.5% (inactive) and 3.24% (active) | 24.3% (inactive) and -78.8% (active) | 2.31% (active) and -37.5% (active) | 9.52% (active) and -66.7% (active) | 75.3% (inactive) and -92.3% (active) | 
2 | CCN(CC)CCNc1cc(-c2cccc(OC(F)(F)F)c2)nc2ccc(N3CCCC3)cc12 | -29.4% (active) and -36.8% (active) and -10.8% (active) | -53.3% (active) and -33.8% (active) and 14.6% (inactive) | 39.7% (inactive) and 2.29% (active) and 22.4% (inactive) | 50.6% (inactive) and 5.44% (active) and 34.6% (inactive) | 59.3% (inactive) and 44.7% (inactive) and 30% (inactive) | 52.6% (inactive) and 10.9% (inactive) and 53.6% (inactive) | -14.8% (active) and 6.93% (active) and 25.2% (inactive) | 75.8% (inactive) and -2.31% (active) and 47.2% (inactive) | 66.4% (inactive) and -7.2% (active) and 38.9% (inactive) | 9.79% (active) and -16.8% (active) and 25.2% (inactive) | 64.4% (inactive) and -11.2% (active) and 20.9% (inactive) | -70.7% (active) and 34.3% (inactive) and 62.7% (inactive) | -4.48% (active) and -55% (active) and -33.6% (active) | 31% (inactive) and 0.803% (active) and 8.35% (active) | 6.94% (active) and -27.3% (active) and -21.5% (active) | -88% (active) and -45.7% (active) and 4.4% (active) | 32.3% (inactive) and -1.83% (active) and 9.39% (active) | 
3 | Cc1cccc(/C=C\C(=O)c2ccccc2)c1 | 42.8% (inactive) and -0.91% (active) | 26% (inactive) | 93.9% (inactive) and 101% (inactive) | 104% (inactive) and 103% (inactive) | 93.3% (inactive) and 113% (inactive) | 101% (inactive) | 91.6% (inactive) | 98.8% (inactive) and 101% (inactive) | 112% (inactive) and 104% (inactive) | 97% (inactive) and 101% (inactive) | 93.8% (inactive) and 93.5% (inactive) | 90.5% (inactive) | 98.4% (inactive) and 88.5% (inactive) | 84.6% (inactive) and 62.2% (inactive) | 43.4% (inactive) and 82.6% (inactive) | 56.9% (inactive) | 85.6% (inactive) and 62.7% (inactive) | 97% (inactive) and 103% (inactive)
4 | CCCCCCCCCCCCOc1ccccc1C=O | 84.9% (inactive) | 96.4% (inactive) | 94.6% (inactive) | 101% (inactive) | 86.5% (inactive) | 95.7% (inactive) | 112% (inactive) | 108% (inactive) | 97% (inactive) | 102% (inactive) | 100% (inactive) |  | 98.3% (inactive) | 101% (inactive) | 81.7% (inactive) | 103% (inactive) | 102% (inactive) | 90.2% (inactive)
5 | Cc1ccc(S(=O)(=O)Nc2ccc3cc([N+](=O)[O-])ccc3c2[N+](=O)[O-])cc1 | 91.8% (inactive) and 64.3% (inactive) | 51.6% (inactive) and 38.2% (inactive) | 81.3% (inactive) and 96.4% (inactive) | 96.9% (inactive) and 106% (inactive) | 81.4% (inactive) and 106% (inactive) | 78% (inactive) and 103% (inactive) | 75.1% (inactive) and 88.1% (inactive) | 46% (inactive) and 98.9% (inactive) | 77.3% (inactive) and 94.7% (inactive) |  | 65.1% (inactive) and 98.3% (inactive) | 92.3% (inactive) and 95.5% (inactive) | 63.3% (inactive) and 91.7% (inactive) | 91.9% (inactive) and 93.4% (inactive) | 89.7% (inactive) and 97.2% (inactive) | 83.8% (inactive) and 80.7% (inactive) | 73.5% (inactive) and 91.6% (inactive) | 73.9% (inactive) and 95.8% (inactive)
6 | Cc1cc(C)c(N)c(Br)c1 | 98.8% (inactive) and 100% (inactive) | 100% (inactive) and 96.7% (inactive) | 123% (inactive) and 106% (inactive) | 101% (inactive) and 78.3% (inactive) | 107% (inactive) and 88.6% (inactive) | 102% (inactive) and 96% (inactive) |  | 117% (inactive) and 96.8% (inactive) | 121% (inactive) and 93.6% (inactive) | 113% (inactive) and 69.2% (inactive) | 98.1% (inactive) and 87.3% (inactive) | 108% (inactive) and 88.8% (inactive) | 114% (inactive) and 104% (inactive) | 111% (inactive) and 104% (inactive) | 103% (inactive) | 110% (inactive) and 95.8% (inactive) | 106% (inactive) and 102% (inactive) | 112% (inactive)
7 | CO/N=C/C=C\C(=O)N/C=C/C[C@H]1/C=C/[C@H](O)/C=C\C=C\c2cccc(O)c2C(=O)O1 | 6.08% (active) and 20.5% (inactive) | 12.8% (inactive) and 11.6% (inactive) | 27.5% (inactive) and 29.7% (inactive) | 39.5% (inactive) and 44.7% (inactive) | 72% (inactive) and 69.4% (inactive) | 49.6% (inactive) and 35% (inactive) | 36.5% (inactive) and 40.3% (inactive) | 60.9% (inactive) and 36.3% (inactive) | 50.9% (inactive) and 57.1% (inactive) |  | 16.4% (inactive) and 17.4% (inactive) | 31.6% (inactive) and 46.9% (inactive) | 6.42% (active) and -15.8% (active) | 17.5% (inactive) and 8.83% (active) | 35.6% (inactive) and 26.1% (inactive) | 21.3% (inactive) and 14.9% (inactive) | 34.3% (inactive) and 20.8% (inactive) | 59.3% (inactive) and 29.1% (inactive)
8 | Cc1cccc(/C=C\C(=O)c2ccc(Cl)cc2)c1 | 36% (inactive) and 3.37% (active) | 26.1% (inactive) | 101% (inactive) and 100% (inactive) | 93.5% (inactive) and 98.5% (inactive) | 89.1% (inactive) and 103% (inactive) | 108% (inactive) and 104% (inactive) | 101% (inactive) and 92.7% (inactive) | 96.6% (inactive) and 101% (inactive) | 112% (inactive) and 102% (inactive) |  | 93.8% (inactive) and 91.9% (inactive) | 82.9% (inactive) | 95.6% (inactive) and 84.4% (inactive) | 89.3% (inactive) and 69% (inactive) | 51.5% (inactive) and 73.7% (inactive) | 52.5% (inactive) and 62.3% (inactive) | 96.3% (inactive) and 95.1% (inactive) | 95% (inactive) and 98.2% (inactive)
9 | C1CCCCNCCC1 | 110% (inactive) | 99.5% (inactive) | 110% (inactive) | 106% (inactive) | 109% (inactive) | 117% (inactive) | 140% (inactive) | 112% (inactive) | 110% (inactive) | 127% (inactive) | 101% (inactive) | 114% (inactive) | 94.6% (inactive) |  | 101% (inactive) | 107% (inactive) | 115% (inactive) | 112% (inactive)
